Screening results (PubChem BioAssay)
A selection: hits, their analogues and other compounds. The true share with any hit is near 5.8%.
TRPV1 potentiator: human TRPV1 potentiation. Q8NER1. TRPV1-expressing cells, Fluo-8 calcium influx, capsaicin EC20 potentiation. potentiation, % at 8.33 µM. actives 0.02% (n = 320,000); in the data active means potentiation above about 80%; inconclusive means between about 30% and that limit; further: 0% is about no effect
Target sequence (Q8NER1 whole entry, looked up): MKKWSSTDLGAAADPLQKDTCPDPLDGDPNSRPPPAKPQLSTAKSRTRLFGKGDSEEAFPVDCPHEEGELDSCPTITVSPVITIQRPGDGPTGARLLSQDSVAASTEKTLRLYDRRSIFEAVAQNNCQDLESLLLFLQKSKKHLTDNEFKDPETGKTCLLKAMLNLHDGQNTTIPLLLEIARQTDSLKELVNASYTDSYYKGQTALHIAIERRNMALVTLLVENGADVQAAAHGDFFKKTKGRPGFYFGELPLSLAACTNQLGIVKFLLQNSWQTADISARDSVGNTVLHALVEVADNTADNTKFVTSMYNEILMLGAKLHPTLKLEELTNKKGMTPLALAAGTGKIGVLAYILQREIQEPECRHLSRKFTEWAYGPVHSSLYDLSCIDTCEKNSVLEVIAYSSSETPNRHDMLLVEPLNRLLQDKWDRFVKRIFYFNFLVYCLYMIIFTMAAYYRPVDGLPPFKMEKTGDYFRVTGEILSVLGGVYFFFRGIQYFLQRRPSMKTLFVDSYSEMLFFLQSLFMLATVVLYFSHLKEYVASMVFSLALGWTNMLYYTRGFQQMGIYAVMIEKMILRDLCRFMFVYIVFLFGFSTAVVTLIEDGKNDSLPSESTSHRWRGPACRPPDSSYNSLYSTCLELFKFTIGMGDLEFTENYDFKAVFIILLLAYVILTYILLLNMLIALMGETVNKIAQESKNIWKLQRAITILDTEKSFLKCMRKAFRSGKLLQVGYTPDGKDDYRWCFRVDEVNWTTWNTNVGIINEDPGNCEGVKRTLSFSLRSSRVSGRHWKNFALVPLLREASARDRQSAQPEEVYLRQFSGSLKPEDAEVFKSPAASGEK
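Cells expressing TRPV1 were dye-loaded with Fluo-8 and read kinetically: 10 s baseline, 3 min after compound (agonist portion), then 2 min after EC20 capsaicin (allosteric enhancer portion). Calcium-bound dye fluorescence at 480/520 nm.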
TRPV1 agonist: agonists of human vanilloid receptor 1 (TRPV1) | TRPV1-expressing cells, Fluo-8 calcium influx, agonist mode | activation, % at 8.33 µM | actives 0.19% (n = 320,000) | AID 540275; in the data active means activation above about 80%; inconclusive means between about 30% and that limit; further: 0% is about no effect
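TRPV1-expressing cells were cultured overnight at 35.5C and loaded with Fluo-8 calcium dye for 40 to 90 min at room temperature. After a 10 s baseline, compound was added and calcium influx was read kinetically for 3 min (ex 480/em 520 nm).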
VP16 counter: counter-screen for ROR gamma inhibitors: Gal4-VP16 reporter; Drosophila S2 Gal4-VP16 UAS-luciferase, luminescence, 20 h; Potency, µM (top dose mostly 53.6 µM), without a hit: at the top dose activity, negative = inhibition, most hits filed as inhibitors; actives 3.5% (n = 310,000);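 further: Gal4-VP16 expression switched on by copper sulfate through the metallothionein promoter; potency means the concentration at half of the fitted maximal effect; on the % scale 0 is the no-effect control and ±100 the full control effect; nearly all actives have a fitted effect of over 50% in size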
uPA generation: blocks generation of uPA at the cell surface; cell surface uPA generation assay, qHTS; Potency, µM (top dose mostly 38.3 µM), without a hit: at the highest dose activity change, negative = inhibition, actives largely listed as inhibitors; actives 0.31% (n = 330,000); AID 540303; active means well fitted inhibition curve with a large enough effect; inconclusive means small, poorly fitted or top-dose-only effect; inactive means no such curve, though single readings can be large or run the other way; tested in mouse RAW 264.7 cells; further: potency means the concentration at half of the fitted maximal effect; on the % scale 0 is the no-effect control and ±100 the full control effect; nearly all actives have a fitted effect of over 55% in size
RORg inh: ROR gamma (mouse) transcription inhibition; P51450; Drosophila S2 Gal4-RORgamma UAS-luciferase reporter, 20 h; Potency, µM (titrated, usually from 53.6 µM), without a hit: at the highest dose activity change, negative = inhibition, actives largely listed as inhibitors; actives 5.4% (n = 310,000); AID 2551; further: potency means the concentration at half of the fitted maximal effect; on the % scale 0 is the no-effect control and ±100 the full control effect; nearly all actives have a fitted effect of over 60% in size
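Using a luciferase readout, inhibitors were identified by reduced reporter activity in Drosophila cells coexpressing a copper-inducible Gal4–ROR gamma fusion and UAS-driven Photinus luciferase, incubated 20 hr after 700 uM copper sulfate.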
* = called active by the depositor; ? = inconclusive; nt = no result given; [ ] = another dose, or the depositor's remark. Unless noted, the call rests on the fitted dose curve; in most records, active means well fitted curve in the direction sought with a large enough effect; inconclusive means small, poorly fitted or top-dose-only effect, or another doubt; inactive means no such curve, though single readings can be large; an effect the other way counts as inactive or inconclusive.

SMILES	TRPV1 potentiator	TRPV1 agonist	VP16 counter	uPA generation	RORg inh
CCCCN(C(=O)CC1CCCCC1)c1c(N)n(CC(C)C)c(=O)[nH]c1=O	-1	-1	nt	5%	nt
COc1cc2[nH]c(=S)nc(NCc3cccc(Cl)c3)c2cc1OC	-3	-3	7.9µM*	-14%	3.2µM*
COC(=O)[C@H](C)NC(=O)[C@@H](C)CO	nt	nt	-10%[10 µM]	nt	-3%[10 µM]
Cc1nc2c(=O)n(-c3cccc(C(F)(F)F)c3)nc(C)c2s1	?	2	1%	2%	3%
O=C(NCc1ccc2[nH]c3c(c2c1)CCCC3)c1ccc(S(=O)(=O)N2CCCC2)cc1	6	-3	9%	-17%	?
Cc1ccccc1NC(=S)N1CCN(Cc2ccccc2)CC1	6	-1	?	-6%	?
COc1ccc2nc(NC(=O)CSc3ccccc3)sc2c1	?	2	-14%	1%	1.6µM*
O=C(CNC(=O)c1ccco1)NCC(=O)OCc1ccc(F)cc1	-1	-2	-3%	-1%	-2%
Cc1cccc(NC(=S)N2CCC(c3nc4ccccc4o3)CC2)c1C	-1	9	?	1%	10µM*
CC(=O)Nc1nc2cc(N)ccc2s1	9	-2	nt	1%	nt
CC(C)(C)c1ccc(OCC(O)CSc2ncn[nH]2)cc1 (stereo unspecified)	-14	?	5.6µM*	-2%	10µM*
O=C(CCc1ccccc1)NNC(=O)c1ccccc1Br	2	2	0%	3%	3%
COc1ccc(NC(=O)c2nc(C)c(C3(C)CC(c4cccnc4)=NO3)s2)cc1 (stereo unspecified)	4	5	-5%	1.6µM*	27%
O=C(O)C1CCN(c2nc(-c3ccccc3)c3cc(Br)ccc3n2)CC1	1	-7	-4%	-3%	-29%
COc1ccccc1CN1CCC2(CC1)CCN(C(=O)c1cc(C(F)(F)F)cc(C(F)(F)F)c1)CC2	nt	nt	9%	nt	-1%
COc1ccc2cc3cc(C(=O)NC4CC4)sc3nc2c1	-7	?	?	?	?
COc1ccc(N2CCN(C(=O)CCCn3nnnc3CN3CCOCC3)C(C)C2)cc1 (stereo unspecified)	8	-4	-1%	1%	?
COc1ccc2c(C(=O)CCl)c[nH]c2c1	-8	0	18µM*	?	?
Cc1ccc(NC(=O)CN2C(=O)NC(Cc3ccccc3)C2=O)cc1Cl (stereo unspecified)	-6	1	nt	12%	nt
Fc1ccccc1	nt	nt	-6%	nt	-6%
CCOC(=O)c1ccc(N2N=C(C)/C(=C/C=C/c3ccco3)C2=O)cc1	-14	2	-11%	0%	42%
O=C(CCS(=O)(=O)c1cccs1)Nc1ccc(C(=O)NC2CCCC2)cc1	2	-1	-4%	2%	14%
CN1CCN(c2ccc(-c3ccc4ccccc4n3)cc2)CC1	3	0	?	-11%	0.32µM*
S=C(N/N=C/c1ccc(Cl)cc1)N1CCOCC1	-7	?	1.8µM*	5%	0.35µM*
COc1ccc(NC(=O)c2cc(-c3cccc(OC)c3)on2)cc1	-40	11	-2%	-5%	-15%
SMILES	TRPV1 potentiator	TRPV1 agonist	VP16 counter	uPA generation	RORg inh
Cc1[nH]n(-c2ccccc2)c(=O)c1/C=N/NC(=O)c1cccc([N+](=O)[O-])c1	3	14	2.5µM*	-9%	1µM*
O=C(Nc1c2c(nn1-c1ccccc1)CS(=O)(=O)C2)c1cccs1	11	1	0%	-8%	16%
O=C1CCN(Cc2ccc([N+](=O)[O-])cc2)CCN1CCO	-6	3	-1%	17%	23%
COc1cc2cc(C(=O)N3CCOCC3)cc(-c3ccc(C)cc3)c2cc1OC	-6	28	8.9µM*	4.5µM*	?
C=CCNC(=S)NNC(=O)c1ccncc1	-1	3	-25%	6%	10µM*
COc1ccccc1/C=C/C=N/n1c(-c2ccc(C)cc2)n[nH]c1=S	0	21	2.8µM*	-1%	1.1µM*
CCNC(=S)NNC(=O)c1ccccc1Cl	3	3	14µM*	5%	3.2µM*
c1csc(C2CCCN2c2nc3nonc3nc2NC2CC2)n1 (stereo unspecified)	3	15	10µM*	3%	5µM*
CCOC(=O)c1ccc2c(c1)nc(SC/C(O)=C(\C#N)c1nc3ccccc3[nH]1)n2CC	9	1	-2%	0%	5µM*
Fc1ccccc1NC(=S)NCc1ccccc1	-8	23	?	-2%	?
CC1CCc2c(sc(NC(=O)CSc3ncn[nH]3)c2C#N)C1 (stereo unspecified)	16	7	0.079µM*	?	0.32µM*
Nc1cccc(N)c1	nt	nt	-5%	nt	-9%
COc1ccc(C(=O)NC(=S)N2CCN(c3ccc([N+](=O)[O-])cc3)CC2)cc1	-10	1	0.89µM*	-5%	0.63µM*
O=C(Nc1nnc(-c2ccccn2)o1)c1cccc(Br)c1	18	-1	0.89µM*	-3%	0.5µM*
CC(=O)c1cccc(NC(=S)NC(=O)c2cccc(C)c2)c1	0	8	?	2%	7.9µM*
O=C(Nc1nc(-c2cc(Cl)sc2Cl)cs1)c1ccc(Br)s1	-6	7	7%	2%	-13%
O=C(NNC1=Nc2cc([N+](=O)[O-])ccc2OC1)c1ccccc1Cl	0	10	-19%	-13%	1µM*
COc1ccccc1-c1cc(C(=O)N/N=C/c2ccoc2)c2ccccc2n1	-17	?	?	-8%	11µM*
COc1ccc(C(=O)Nc2ccc(NC(=O)c3cccs3)cc2)cc1[N+](=O)[O-]	18	-8	-9%	0%	-38%
C=CCN(C)NC(=S)Nc1ccccc1	-4	0	10µM*	6%	5µM*
CCOC(=O)N1CCN(C(=O)C(=O)c2cn(CC(=O)N3CCCCCC3)c3ccccc23)CC1	-6	-5	3%	-4%	29%
Cc1ccc(-n2c(=S)[nH]c3sc4c(c3c2=O)CCC4)cc1	-10	-4	3.5µM*	0%	1.1µM*
O=C(O)c1ccc(NCc2ccc3c(c2)OCO3)cc1	-1	-2	1.3µM*	4%	4µM*
CC(=O)N(C)c1ccc(C(O)(C(F)(F)F)C(F)(F)F)cc1	-12	-2	-12%	5%	13µM*
O=C(/C=C/c1ccc(Cl)cc1)Nc1ccc(N2CCOCC2)cc1	-19	?	9%[10 µM]	2%	12%
O=C1C2C3C=CC(C3)C2C(=O)N1c1ccccc1 (stereo unspecified)	4	-3	-7%	0%	22%
O=C(NCCc1ccc(O)cc1)c1ccc(Cl)cc1	2	?	?	-2%	1.6µM*
NS(=O)(=O)c1ccc(CCNC(=O)CSc2nc3ccsc3c(=O)n2CCCCCC(=O)O)cc1	-9	0	-4%	3%	7.9µM*
